# Experimental data taken from PubChem BioAssay (Tox21).
# A number with no mark means an inactive call. Inconclusive results are not listed. Entries that show only a call come without a potency. The source made the active and inactive calls. Unless noted, calls follow the shape of the dose curve; as a rule, active = well fitted curve in the direction sought with a large enough effect in the repeat runs; inconclusive = weak or mixed curves; inactive = no such curve, though single readings can be large; an effect the other way counts as inactive or inconclusive.
# Assays:
# [1] = target: Androgen receptor (Homo sapiens) (UniProt P10275); assay: qHTS assay to identify small molecule antagonists of the androgen receptor (AR) signaling pathway using the MDA cell line in the presence of 0.5 nM R1881 (AID 1259243); also: nearly all actives have a fitted effect of over 50% in size; also: potency is read from the fitted curve at half-maximal effect
# Summary of the method: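 Luminescence from an AR/GR-responsive MMTV-luciferase construct in MDA-kb2 breast carcinoma cells, read 30 min after ONE-Glo, following 16 hr co-treatment with compounds and 0.5 nM R1881.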
# [2] = target: Estrogen receptor (Homo sapiens) (UniProt P03372); assay: qHTS assay to identify small molecule antagonists of the estrogen receptor alpha (ER-alpha) signaling pathway using the BG1 cell line in the presence of 0.1 nM 17-beta-estradiol (AID 1259244); also: nearly all actives have a fitted effect of over 50% in size
# Summary of the method: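 Luciferase signal from VM7Luc4E2 ERE-reporter cells, co-dosed with test compound and 0.1 nM final 17beta-estradiol for 22 h, read with ONE-Glo.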
# [3] = qHTS assay to identify small molecule phospholipidosis (PLD) inducers (AID 1259344; active = well fitted curve in the direction sought with a large enough effect; an effect the other way counts as inactive or inconclusive)
# Summary of the method: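 Accumulated phospholipid, stained red by LipidTOX during 24 h compound treatment of HepG2 cells at 37 C, is quantified from images as pit number and intensity, normalised per cell using Hoechst-stained nuclei.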
# [4] = qHTS assay to identify small molecule HDAC inhibitors (AID 1259364);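 also: wild-type HCT-116 cells with endogenous class I/II HDAC activity; top concentration of the series differs between compounds; nearly all actives have a fitted effect of over 45% in size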
# Summary of the method: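 HCT-116 wt cells, 1,500/well, overnight attach. Compounds (DMSO) 2 h, 37 °C. HDAC-Glo I/II, 30 min RT. Luminescence.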
# [5] = qHTS assay to identify small molecule HDAC inhibitors - cell viability counter screen (AID 1259365); also: series mostly up to about 92 µM; nearly all actives have a fitted effect of over 50% in size
# Summary of the method: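 HCT-116 wild-type, overnight attachment; 2hr drug exposure, 37C; CellTiter-Glo luminescent ATP readout after 30min RT.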
# [6] = qHTS assay to identify small molecule antagonists of the sonic hedgehog signaling (Shh) pathway - cell viability counter screen (AID 1259367); also: nearly all actives have a fitted effect of over 55% in size
# Summary of the method: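 CellTiter-Fluor signal in conditioned medium-stimulated 3T3 Gli1-Luc cells, 23 hr compound exposure, 37C.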
# [7] = qHTS assay to identify small molecule agonists of the sonic hedgehog signaling (Shh) pathway (AID 1259368; calls by dose curve;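 also: NIH/3T3-derived 3T3Gli1-Luc cells carrying a stable Gli1-driven firefly luciferase reporter; series mostly up to about 92 µM; nearly all actives have a fitted effect of over 15% in size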)
# Summary of the method: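 Following a 24 hr incubation with DMSO-dissolved compounds at 37 C, 5% CO2, Gli1-Luc NIH/3T3-derived cells received luciferase reagent for 30 min at room temperature prior to luminescence measurement.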
# [8] = qHTS assay to identify small molecule antagonists of the sonic hedgehog signaling (Shh) pathway (AID 1259369; calls by dose curve; also: nearly all actives have a fitted effect of over 45% in size)
# Summary of the method: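 Read-out is luminescence from a firefly luciferase gene controlled by the Gli1 response element, in 3T3Gli1-Luc cells pre-incubated 4hr then exposed to compounds and conditioned medium for 24hr.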
# [9] = qHTS assay to identify small molecule agonists of the sonic hedgehog signaling (Shh) pathway - cell viability counter screen (AID 1259366); also: nearly all actives have a fitted effect of over 50% in size
# Summary of the method: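 Compounds in DMSO were pin-transferred onto 3T3 Gli1-Luc cells that had settled 4hr; plates then stood 24hr at 37C and 5% CO2. One hour before the end, CellTiter-Fluor was added and fluorescence recorded.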
# [10] = target: Estrogen receptor beta (Homo sapiens) (UniProt Q92731); assay: qHTS assay to identify small molecule agonists of the estrogen receptor beta (ER-beta) signaling pathway (AID 1259377; active = well fitted activation curve with a large enough effect in the signal ratio in the repeat runs, not every such curve was filed as active; the % refers to the signal ratio)
# Summary of the method: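 qHTS in ER-beta-UAS-bla HEK293T cells: 6 hr settling, then 16 hr compound at 37C, then LiveBLAzer substrate 2 h at RT before fluorescence reading.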
# Chain of Estrogen receptor beta (Homo sapiens) (Q92731 whole entry, looked up): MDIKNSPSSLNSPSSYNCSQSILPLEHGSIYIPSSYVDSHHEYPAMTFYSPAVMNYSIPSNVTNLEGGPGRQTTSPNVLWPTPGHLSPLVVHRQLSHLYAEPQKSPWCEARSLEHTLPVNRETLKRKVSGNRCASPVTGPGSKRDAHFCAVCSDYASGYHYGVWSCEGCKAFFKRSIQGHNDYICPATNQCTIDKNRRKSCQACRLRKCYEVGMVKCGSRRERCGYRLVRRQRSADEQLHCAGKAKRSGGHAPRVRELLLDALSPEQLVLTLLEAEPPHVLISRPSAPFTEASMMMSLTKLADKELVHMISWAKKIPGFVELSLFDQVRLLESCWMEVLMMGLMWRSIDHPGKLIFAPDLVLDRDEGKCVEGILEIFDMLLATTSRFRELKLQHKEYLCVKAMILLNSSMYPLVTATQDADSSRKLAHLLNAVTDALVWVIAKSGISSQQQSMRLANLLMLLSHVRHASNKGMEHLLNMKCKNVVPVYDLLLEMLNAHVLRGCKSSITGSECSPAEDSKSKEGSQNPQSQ
# Chain of Androgen receptor (Homo sapiens) (P10275 whole entry, looked up): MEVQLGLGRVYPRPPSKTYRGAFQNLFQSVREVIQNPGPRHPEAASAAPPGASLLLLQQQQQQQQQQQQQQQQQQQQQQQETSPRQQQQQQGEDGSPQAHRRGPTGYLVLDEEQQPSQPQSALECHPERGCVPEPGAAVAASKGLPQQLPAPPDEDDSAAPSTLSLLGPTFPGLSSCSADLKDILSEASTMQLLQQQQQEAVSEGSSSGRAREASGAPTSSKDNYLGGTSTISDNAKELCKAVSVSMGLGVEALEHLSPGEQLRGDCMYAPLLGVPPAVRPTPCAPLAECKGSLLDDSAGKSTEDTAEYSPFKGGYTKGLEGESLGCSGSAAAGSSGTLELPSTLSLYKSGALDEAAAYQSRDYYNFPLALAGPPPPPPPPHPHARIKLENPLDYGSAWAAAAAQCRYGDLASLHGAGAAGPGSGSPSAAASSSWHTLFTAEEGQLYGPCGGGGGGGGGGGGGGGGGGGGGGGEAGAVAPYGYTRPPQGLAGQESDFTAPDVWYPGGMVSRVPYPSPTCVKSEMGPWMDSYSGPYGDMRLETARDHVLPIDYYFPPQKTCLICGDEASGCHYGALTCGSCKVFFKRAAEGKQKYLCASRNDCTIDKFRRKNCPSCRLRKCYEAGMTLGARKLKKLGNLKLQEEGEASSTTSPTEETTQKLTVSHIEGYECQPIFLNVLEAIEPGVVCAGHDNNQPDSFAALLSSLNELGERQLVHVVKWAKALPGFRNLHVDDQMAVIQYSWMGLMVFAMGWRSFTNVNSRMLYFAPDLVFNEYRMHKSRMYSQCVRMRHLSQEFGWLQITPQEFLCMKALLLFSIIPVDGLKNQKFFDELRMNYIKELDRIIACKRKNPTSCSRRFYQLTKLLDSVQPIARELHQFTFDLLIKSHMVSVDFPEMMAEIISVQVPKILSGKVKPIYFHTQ
# Chain of Estrogen receptor (Homo sapiens) (P03372 whole entry, looked up): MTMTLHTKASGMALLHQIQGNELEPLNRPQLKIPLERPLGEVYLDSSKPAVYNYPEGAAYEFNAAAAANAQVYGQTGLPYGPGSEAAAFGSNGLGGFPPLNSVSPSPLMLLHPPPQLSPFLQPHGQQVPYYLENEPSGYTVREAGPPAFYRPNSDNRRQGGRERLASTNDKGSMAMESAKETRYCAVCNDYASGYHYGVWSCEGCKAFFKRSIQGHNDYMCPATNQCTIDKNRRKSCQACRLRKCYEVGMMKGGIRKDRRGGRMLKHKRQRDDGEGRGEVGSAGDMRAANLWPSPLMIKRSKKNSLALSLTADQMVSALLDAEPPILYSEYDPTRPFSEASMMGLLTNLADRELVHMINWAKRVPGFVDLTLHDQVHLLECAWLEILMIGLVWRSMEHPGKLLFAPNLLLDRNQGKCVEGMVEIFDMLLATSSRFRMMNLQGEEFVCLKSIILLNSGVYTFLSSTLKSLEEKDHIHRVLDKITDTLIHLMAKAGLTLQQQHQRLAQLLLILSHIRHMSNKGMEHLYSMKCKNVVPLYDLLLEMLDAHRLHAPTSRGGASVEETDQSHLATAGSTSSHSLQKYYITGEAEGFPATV
smiles,measurement,setting,value
CCCSS/C(CCO)=C(\C)N(C=O)Cc1cnc(C)nc1N,Potency,[1],inactive
same,Potency,[2],inactive
same,Potency,[3],inactive
same,Potency,[4],inactive
same,Potency,[5],inactive
same,Potency,[6],inactive
same,Potency,[7],inactive
same,Potency,[8],inactive
Cc1cn[nH]c1,Potency,[1],inactive
same,Potency,[2],inactive
same,Potency,[3],inactive
same,Potency,[4],inactive
same,Potency,[5],inactive
same,Potency,[9],inactive
same,Potency,[6],inactive
same,Potency,[7],inactive
same,Potency,[8],inactive
same,Potency,[10],inactive
Oc1cc2ccccc2cc1O,Potency,[1],30.6 µM (active)
same,Potency,[2],inactive
same,Potency,[4],inactive
same,Potency,[5],inactive
same,Potency,[9],inactive
same,Potency,[6],inactive
same,Potency,[7],inactive
O=Cc1ccc(F)cc1,Potency,[1],inactive
same,Potency,[2],inactive
same,Potency,[4],inactive
same,Potency,[5],inactive
same,Potency,[9],inactive
same,Potency,[6],inactive
same,Potency,[7],inactive
same,Potency,[8],inactive
OCCCS,Potency,[1],inactive
same,Potency,[2],inactive
same,Potency,[4],inactive
same,Potency,[5],inactive
same,Potency,[9],inactive
same,Potency,[6],inactive
same,Potency,[7],inactive
same,Potency,[8],inactive
CCCCCCCC(=O)OCC,Potency,[1],inactive
same,Potency,[2],inactive
same,Potency,[4],inactive
same,Potency,[5],inactive
same,Potency,[9],inactive
same,Potency,[6],inactive
same,Potency,[7],inactive
same,Potency,[8],inactive
O=C(O)Cc1ccc(OCCNC[C@H](O)c2ccccc2)cc1,Potency,[1],inactive
same,Potency,[2],inactive
same,Potency,[3],inactive
same,Potency,[4],inactive
same,Potency,[5],inactive
same,Potency,[9],inactive
same,Potency,[7],inactive
CCO[Si](C)(C)OCC,Potency,[1],inactive
same,Potency,[2],inactive
same,Potency,[4],inactive
same,Potency,[5],inactive
same,Potency,[9],inactive
same,Potency,[6],inactive
same,Potency,[7],inactive
same,Potency,[8],inactive
CO[Si](CCCNCCNCCN)(OC)OC,Potency,[1],inactive
same,Potency,[2],inactive
same,Potency,[4],inactive
same,Potency,[5],inactive
same,Potency,[9],inactive
same,Potency,[6],inactive
same,Potency,[7],inactive
same,Potency,[8],inactive
c1cc[nH]c1,Potency,[1],inactive
same,Potency,[2],inactive
same,Potency,[4],inactive
same,Potency,[5],inactive
same,Potency,[9],inactive
same,Potency,[6],inactive
same,Potency,[7],inactive
same,Potency,[8],inactive
OCCCc1cccnc1,Potency,[1],inactive
same,Potency,[2],inactive
same,Potency,[4],inactive
same,Potency,[5],inactive
same,Potency,[9],inactive
same,Potency,[6],inactive
same,Potency,[7],inactive
same,Potency,[8],inactive
CC(C)CCOCCC(C)C,Potency,[1],inactive
same,Potency,[2],inactive
same,Potency,[4],inactive
same,Potency,[5],inactive
same,Potency,[9],inactive
same,Potency,[6],inactive
same,Potency,[7],inactive
same,Potency,[8],inactive
same,Potency,[10],inactive
NC(=O)c1ccccc1N,Potency,[1],inactive
same,Potency,[2],inactive
same,Potency,[4],inactive
same,Potency,[5],inactive
same,Potency,[9],inactive
same,Potency,[7],inactive
same,Potency,[8],inactive
CCCCN(C)C,Potency,[1],inactive
same,Potency,[2],inactive
same,Potency,[4],inactive
same,Potency,[5],inactive
same,Potency,[9],inactive
same,Potency,[7],inactive
same,Potency,[8],inactive
O=c1cccc[nH]1,Potency,[1],inactive
same,Potency,[2],inactive
same,Potency,[4],inactive
same,Potency,[5],inactive
same,Potency,[9],inactive
same,Potency,[7],inactive
same,Potency,[8],inactive
same,Potency,[10],inactive
COc1nccnc1CC(C)C,Potency,[1],inactive
same,Potency,[2],inactive
same,Potency,[4],inactive
same,Potency,[5],inactive
same,Potency,[9],inactive
same,Potency,[6],inactive
same,Potency,[7],inactive
same,Potency,[8],inactive
same,Potency,[10],inactive
CC1=CP(=O)(c2ccccc2)CC1 (centres undefined),Potency,[1],inactive
same,Potency,[2],inactive
same,Potency,[4],inactive
same,Potency,[5],inactive
same,Potency,[9],inactive
same,Potency,[7],inactive
same,Potency,[8],inactive
same,Potency,[10],inactive
CCc1ccc(C)nc1,Potency,[1],inactive
same,Potency,[2],inactive
same,Potency,[4],inactive
same,Potency,[5],inactive
same,Potency,[9],inactive
same,Potency,[7],inactive
same,Potency,[8],inactive
same,Potency,[10],inactive
C[C@@H]1CC[C@H]2C(C)(C)[C@H]3C[C@@]12CC[C@@]3(C)O,Potency,[1],inactive
same,Potency,[2],inactive
same,Potency,[4],inactive
same,Potency,[5],inactive
same,Potency,[9],inactive
same,Potency,[7],inactive
same,Potency,[8],inactive
same,Potency,[10],inactive
CC(C)(C)c1cc(CCC(=O)NCCCCCCNC(=O)CCc2cc(C(C)(C)C)c(O)c(C(C)(C)C)c2)cc(C(C)(C)C)c1O,Potency,[1],inactive
same,Potency,[2],inactive
same,Potency,[4],inactive
same,Potency,[5],inactive
same,Potency,[9],inactive
same,Potency,[6],inactive
same,Potency,[7],inactive
same,Potency,[8],inactive
same,Potency,[10],inactive
C[Si](C)(C)Cl,Potency,[1],inactive
same,Potency,[2],inactive
same,Potency,[4],inactive
same,Potency,[5],inactive
same,Potency,[9],inactive
same,Potency,[6],inactive
same,Potency,[7],inactive
same,Potency,[8],inactive
same,Potency,[10],inactive
CCCC(=O)OCC(COC(=O)CCC)OC(=O)CCC,Potency,[1],inactive
same,Potency,[2],inactive
same,Potency,[4],inactive
same,Potency,[5],inactive
same,Potency,[9],inactive
same,Potency,[6],inactive
same,Potency,[7],inactive
same,Potency,[8],inactive
same,Potency,[10],inactive
CC(C)=CCCC(C)O (centres undefined),Potency,[1],inactive
same,Potency,[2],inactive
same,Potency,[4],inactive
same,Potency,[5],inactive
same,Potency,[9],inactive
same,Potency,[6],inactive
same,Potency,[7],inactive
same,Potency,[8],inactive
same,Potency,[10],inactive
COc1ccccc1C=O,Potency,[1],inactive
same,Potency,[2],inactive
same,Potency,[4],inactive
same,Potency,[5],inactive
same,Potency,[9],inactive
same,Potency,[6],inactive
same,Potency,[7],inactive
same,Potency,[8],inactive
same,Potency,[10],inactive
CCCCCCCCCCCCCCCCCO,"activity, negative = inhibition",[1],-1.74% [at 19 µM]
same,"activity change, negative = inhibition",[2],0.173% [at 19 µM]
same,"activity change, negative = inhibition",[4],-0.454% [at 19 µM]
same,"activity change, negative = cytotoxicity",[5],1.77% [at 19 µM]
same,"viability change, negative = cytotoxic",[9],-3.91% [at 19 µM]
same,activity change,[7],"-2.43% [at 18.9 µM, active compounds read high]"
same,"activity change, negative = inhibition",[8],-1.47% [at 19 µM]
